For assay [1], the target named is Guanine nucleotide-binding protein G(i) subunit alpha-1 (Homo sapiens) (UniProt P63096). Nature of the assay: qHTS Assay for Inhibitors of RGS12 GoLoco Motif Activity (Green Fluorophore) (AID 879).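 Note: 0% = labeled peptide with Gαi1 and full inhibition = labeled peptide alone without protein; negative values mean loss of peptide binding seen as reduced polarization.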 As to conditions: Galphai1/FITC-RGS12 GoLoco peptide, fluorescence polarization; series mostly up to 57.1 µM. The gist of the method:
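Fluorescence polarization assay: 50 nM Gαi1 with 10 nM FITC-labeled RGS12 GoLoco peptide in 10 mM Tris pH 7.5, 150 mM NaCl, 0.1 mM GDP, 0.05% NP40, 10 min at room temperature with compound.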
(In general: In qHTS, concentration-response curves come from the screen itself.)

A short description of assay [2]: qHTS Assay for Identification of Small Molecule Antagonists for NFkB Signaling Pathway (AID 895; active = well fitted inhibition curve with a large enough effect in the signal ratio, with a control signal flat, not every such curve was filed as active; the % refers to the signal ratio; note: potency is the fitted concentration of half-maximal effect). As to conditions: NFkB beta-lactamase reporter cells, FRET ratio 460/530; series mostly up to 38.3 µM. The gist of the method: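 Beta-lactamase reporter read-out (460 and 530 nm emission ratio, 405 nm excitation, 2 hrs substrate loading RT) after 5 hr stimulation with 10 pM TNF alpha in compound-treated NFkB-bla ME-180 cells in low-serum medium.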

Assay [3] is described as follows: qHTS Assay for Identification of Small Molecule Agonists for Thrombopoietin (TPO) Signaling Pathway (AID 917). Note: % is set by controls: 0 for no effect and ±100 for the full control effect. The settings on record: TPO signaling pathway reporter cells, agonist qHTS; series mostly up to 38.5 µM. The gist of the method:
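Luminescence from a Glycoprotein IIb promoter–driven luciferase reporter served as read-out in murine Ba/F3 cells carrying the human TPO receptor. Cells, deprived of IL-3 overnight, received compounds with 26 pM TPO and were incubated 24 hrs at 37 C.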

Assay [4] has as its target Pyruvate kinase (Leishmania mexicana) (UniProt Q27686). Nature of the assay: qHTS Validation Assay for Inhibitors of Leishmania Mexicana Pyruvate Kinase (AID 945).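 Note: 0% = DMSO only neutral control wells.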 As to conditions: purified L. mexicana pyruvate kinase, enzyme activity, E451W mutant enzyme; series mostly up to 57.5 µM. The procedure, abridged:
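Eight-point qHTS titrations; enzyme 0.2 nM LmPYK (E451W mutant); substrates 0.5 mM PEP, 0.1 mM ADP; 7 mM MgCl2; 1 h room temperature; PKLight luminescence normalized to neutral control.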

For assay [5], the target named is Alpha-galactosidase (Coffea arabica) (UniProt Q42656). Nature of the assay: Counterscreen for Glucocerebrosidase Inhibitors: qHTS Assay for Coffee Bean alpha-Galactosidase at pH 4.5 (AID 957).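 Note: plate controls were enzyme alone for no effect and no enzyme for full effect.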 The settings on record: purified coffee bean alpha-galactosidase, fluorogenic substrate; series mostly up to 76.9 µM. The procedure, abridged:
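Green coffee bean enzyme (2 nM final) was incubated with compounds (0.7 nM to 77 uM) and 4-methylumbelliferyl alpha-D-galactopyranoside (80 uM final) in 50 mM citric acid, 0.005% Tween-20, pH 4.5, 20 min at room temperature; AC50 from Hill fits.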
(In general: A counterscreen serves to expose hits that act by an unwanted route or on another target.)

Assay [6] deals with Alpha-galactosidase A (Homo sapiens) (UniProt P06280). Briefly: Counterscreen for Glucocerebrosidase Inhibitors: qHTS Assay for Human alpha-Galactosidase at pH 4.5 (AID 992). Note: 0% is about no effect. The settings on record: purified enzyme, fluorogenic substrate; series mostly up to 76.9 µM. The procedure, abridged: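 Enzyme at 2 nM final was combined with compound (0.7 nM to 77 uM) and 80 uM 4-methylumbelliferyl alpha-D-galactopyranoside in 50 mM citric acid, 0.005% Tween-20, pH 4.5. After 20 min at room temperature, fluorescence was read (Ex 365/Em 440 nm); AC50 came from Hill fits.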
Chain of Alpha-galactosidase A (Homo sapiens) (P06280 whole entry, looked up): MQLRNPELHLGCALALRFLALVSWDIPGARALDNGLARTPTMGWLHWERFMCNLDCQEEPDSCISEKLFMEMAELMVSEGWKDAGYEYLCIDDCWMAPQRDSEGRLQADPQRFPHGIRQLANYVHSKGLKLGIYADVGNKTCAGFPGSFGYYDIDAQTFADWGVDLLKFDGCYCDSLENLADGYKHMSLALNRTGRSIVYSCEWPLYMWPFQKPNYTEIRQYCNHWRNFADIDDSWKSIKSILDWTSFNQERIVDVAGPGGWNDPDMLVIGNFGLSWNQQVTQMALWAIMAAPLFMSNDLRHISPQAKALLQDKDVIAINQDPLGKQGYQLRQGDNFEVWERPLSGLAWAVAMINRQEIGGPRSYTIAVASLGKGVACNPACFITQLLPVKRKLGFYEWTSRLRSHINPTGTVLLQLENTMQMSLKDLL

The target in assay [7] is alpha-glucosidase (Oryza sativa, rice) (UniProt Q653V4). Nature of the assay: Counterscreen for Glucocerebrosidase Inhibitors: qHTS Assay for Rice alpha-Glucosidase at pH 5.0 (AID 997).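 Note: 0% = full activity with enzyme and -100% = basal without enzyme.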 The settings on record: rice alpha-glucosidase enzyme activity; series mostly up to 76.9 µM. The procedure, abridged: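 Rice alpha-glucosidase (4 nM final) with 400 uM 4-methylumbelliferyl-alpha-D-glucopyranoside in citrate buffer pH 5.0, 20 min at room temperature, stopped at pH 10; fluorescence 365/440 nm, compounds 0.7 nM–77 uM, AC50 from Hill fits.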

Assay [8] concerns the target Alpha-galactosidase (Coffea arabica) (UniProt Q42656). Briefly: Counterscreen for Glucocerebrosidase Inhibitors: qHTS Assay for Coffee Bean alpha-Galactosidase at pH 5.9 (AID 998).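 Note: plate controls were uninhibited enzyme for no effect and no-enzyme basal signal for full effect.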 As to conditions: coffee bean alpha-galactosidase enzyme assay; series mostly up to 76.9 µM. The procedure, abridged: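 Compounds were titrated from 0.7 nM to 77 uM against green coffee bean alpha-galactosidase (2 nM) using 80 uM fluorogenic 4-methylumbelliferyl substrate. After 20 min at room temperature, reactions were stopped at pH 10 and read by fluorescence.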

Assay [9] concerns the target Endonuclease 4 (Escherichia coli (strain K12)) (UniProt P0A6C1). Nature of the assay: Counterscreen for APE1 Inhibitors: qHTS Validation Assay for Inhibitors of Endonuclease IV (AID 1708). Note: % is set by controls: 0 for no effect and ±100 for the full control effect. The settings on record: E. coli endonuclease IV, DNA cleavage fluorescence; series mostly up to 57.1 µM. The gist of the method:
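Enzymatic AP-site incision assay using a double-stranded THF substrate labelled with TAMRA and BHQ-2; released fluorescence signals activity. Enzyme 2 nM, substrate 50 nM, 15 min compound preincubation.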

The nature of assay [10]: qHTS for differential inhibitors of proliferation of Plasmodium falciparum line D10 (AID 1877).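 Note: potency is the fitted concentration of half-maximal effect; parasites grown with compound for 72 h before DNA staining.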 As to conditions: series mostly up to 28.7 µM.
The target of assay [11] is Thyrotropin receptor (Homo sapiens) (UniProt P16473). Nature of the assay: qHTS Assay for Antagonists of the Thyroid Stimulating Hormone Receptor (AID 488980). Note: 0% is about no effect. As to conditions: TSHR-expressing cells, cAMP antagonist read-out; series mostly up to 57.5 µM. The procedure, abridged: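 Readout is cAMP by HTRF competition between cellular cAMP and cAMP-d2 for a cryptate-labelled antibody. Antagonism was assessed in TSHR-transfected HEK293 cells stimulated with 4 nM TSH (EC80, final) in the presence of RO 20-1724.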
Chain of Thyrotropin receptor (Homo sapiens) (P16473 whole entry, looked up): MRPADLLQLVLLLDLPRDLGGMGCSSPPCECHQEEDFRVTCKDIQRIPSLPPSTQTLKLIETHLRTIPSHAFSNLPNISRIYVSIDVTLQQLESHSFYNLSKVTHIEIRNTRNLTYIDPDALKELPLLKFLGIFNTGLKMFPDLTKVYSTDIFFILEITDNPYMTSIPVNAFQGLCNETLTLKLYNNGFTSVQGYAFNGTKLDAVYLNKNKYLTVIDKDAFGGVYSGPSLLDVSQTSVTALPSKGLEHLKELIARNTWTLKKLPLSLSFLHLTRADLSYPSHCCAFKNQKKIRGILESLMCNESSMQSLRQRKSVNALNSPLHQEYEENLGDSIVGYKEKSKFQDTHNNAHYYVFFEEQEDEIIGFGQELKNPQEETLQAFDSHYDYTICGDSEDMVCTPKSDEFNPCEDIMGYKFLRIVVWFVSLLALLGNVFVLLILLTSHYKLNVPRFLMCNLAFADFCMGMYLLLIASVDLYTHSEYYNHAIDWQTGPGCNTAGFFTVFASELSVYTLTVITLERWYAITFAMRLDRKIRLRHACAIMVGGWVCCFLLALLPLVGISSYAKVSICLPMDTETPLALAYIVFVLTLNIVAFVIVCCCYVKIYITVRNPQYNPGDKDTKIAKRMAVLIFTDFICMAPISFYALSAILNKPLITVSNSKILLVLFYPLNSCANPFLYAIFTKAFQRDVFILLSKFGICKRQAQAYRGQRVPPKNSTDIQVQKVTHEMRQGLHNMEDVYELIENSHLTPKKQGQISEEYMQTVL

The target in assay [12] is Thyrotropin-releasing hormone receptor (Homo sapiens) (UniProt P34981). Nature of the assay: qHTS for Small Molecule Agonists and Allosteric Enhancers of Human TRH Receptor: Validation Screen for Agonists (AID 493127;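 active = calcium activation more than 3 SD above the typical response in the agonist read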;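 note: intracellular calcium rise by fluo-8 fluorescence before TRH EC20 addition; 0% is about no effect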). As to conditions: TRH receptor agonist cell assay; at 2 µM; stronger effect = higher value. The procedure, abridged:
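TRHR-expressing cells were plated overnight in serum-containing medium, then loaded with fluo-8 calcium dye at room temperature for 30 min–1.5 h. After a 10 s baseline, compound was pin-transferred and calcium fluorescence (ex 480/em 530) read kinetically for agonist response.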

In assay [13] the target is Galactokinase (Homo sapiens) (UniProt P51570). Nature of the assay: qHTS Validation Assay for Inhibitors of Human Galactokinase (GALK) (AID 493189). Note: 0% is about no effect. The settings on record: purified human GALK enzyme activity, qHTS 7-point titration; series mostly up to 57.5 µM. The gist of the method: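 5 nM GALK / 100 uM galactose / 35 uM ATP, 20 mM HEPES pH8.0, 5 mM MgCl2, 60 mM NaCl, 1 mM DTT, 0.01% BSA (final). RT 1 h; Kinase-Glo Plus luminescence.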
Chain of Galactokinase (Homo sapiens) (P51570 whole entry, looked up): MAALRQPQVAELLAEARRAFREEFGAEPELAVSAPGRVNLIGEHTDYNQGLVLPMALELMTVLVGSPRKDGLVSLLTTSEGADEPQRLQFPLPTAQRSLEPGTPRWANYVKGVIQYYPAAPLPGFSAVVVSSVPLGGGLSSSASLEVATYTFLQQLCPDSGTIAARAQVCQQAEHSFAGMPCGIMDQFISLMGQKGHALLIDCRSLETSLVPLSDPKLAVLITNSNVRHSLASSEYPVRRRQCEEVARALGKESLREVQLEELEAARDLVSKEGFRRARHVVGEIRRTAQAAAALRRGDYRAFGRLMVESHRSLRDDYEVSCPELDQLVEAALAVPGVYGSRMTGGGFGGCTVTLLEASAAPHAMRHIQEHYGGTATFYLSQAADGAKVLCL

The nature of assay [14]: Validation screen for small molecules that induce DNA re-replication in SW480 colon adenocarcinoma cells (AID 504364). Note: 0% is about no effect. The settings on record: DNA re-replication phenotype (high-content imaging); series mostly up to 46.1 µM. The procedure, abridged: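 SW480 cells seeded at 250 per well were exposed to compound or DMSO for 48 hr at 37 C, 5% CO2, then stained with Hoechst for 40 min. DNA content per nucleus was imaged (405 nm ex, 500-530 nm em).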

The target in assay [15] is Dual specificity protein kinase CLK4 (Homo sapiens) (UniProt Q9HAZ1). Briefly: qHTS Assay for Inhibitors of CDC-like Kinase 4 (Kinase-Glo Assay) (AID 1770). Note: % is set by controls: 0 for no effect and ±100 for the full control effect; nearly all actives have a fitted effect of over 65% in size. The settings on record: recombinant Clk4, Kinase-Glo ATP depletion luminescence; series mostly up to 66.7 µM. The procedure, abridged:
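Substrate mix (RS peptide 100 uM, ATP 1 uM) dispensed, compound pinned in, then Clk4 added to 25 nM final. Incubated 4.5 h at RT; Kinase-Glo reagent added, luminescence read after 5 min.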

For assay [16] the target is unchanged. Briefly: qHTS Assay for Inhibitors of CDC-like Kinase 4 (ADP-FP Assay) (AID 1795).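 Note: recombinant human CLK4 phosphorylating RS repeat peptide at 1 µM ATP; % is set by controls: 0 for no effect and ±100 for the full control effect; nearly all actives have a fitted effect of over 60% in size.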 As to conditions: Transcreener ADP fluorescence polarization; series mostly up to 50 µM. The gist of the method: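 Clk4 6.25 nM; RS peptide 100 uM; ATP 1 uM; 25 mM Tris pH 7.5, 10 mM MgCl2; 1 h reaction. ADP detected via antibody/orange tracer FP displacement; TG003 positive control.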

Assay [17] is described as follows: qHTS drug screen for cell cycle checkpoint inhibitors in PARPi-resistant BRCA-mutant ovarian cancer cell lines. (AID 1963452; calls by dose curve). The settings on record: PEO1/OlaR viability, CellTiter-Glo luminescence, 96 h, stronger effect = lower value. The procedure, abridged: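 PEO1, PEO4 and PEO1/OlaR ovarian cancer cells, 600 per well, exposed 96 h at 37C to a dilution series. Viability read by CellTiter-Glo luminescence, normalized to DMSO and empty wells; activity summarized as Z-AUC.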

Assay [18] is described as follows: Validation screen for inhibitors of Lassa infection (AID 463096; calls by dose curve; note: % is set by controls: 0 for no effect and ±100 for the full control effect). The settings on record: Lassa virus infection, cell-based; series mostly up to 46.1 µM.
A short description of assay [19]: Cell Viability - BJ (AID 421; calls by dose curve;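 note: potency is the fitted concentration of half-maximal effect; cells exposed to compound for 40 hours at 37 °C before readout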). As to conditions: BJ fibroblast viability, qHTS. The gist of the method: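 Luminescent ATP signal (CellTiter-Glo, 20 min at room temperature) served as the read-out of viable BJ cells after 40 hours of compound treatment. Responses were scaled between DMSO and 100 uM tamoxifen, and AC50 values were obtained by Hill modeling.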
A short description of assay [20]: qHTS Assay for Identification of Small Molecule Inducers of Hypoxia Response (AID 2120; active = well fitted curve in the direction sought with a large enough effect in the signal ratio, with a control signal flat, not every such curve was filed as active; the % refers to the signal ratio; note: 0% is about no effect). As to conditions: hypoxia response reporter cells, beta-lactamase ratio readout; series mostly up to 104 µM. The gist of the method:
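HRE-beta-lactamase reporter in CellSensor HRE-bla ME-180 cells, 2500 cells/well in Opti-MEM with 0.5% dialyzed FBS; compounds tested as titration series, 17 h at 37 degrees C. CCF4 substrate 2.5 h at room temperature; AC50 from 460/530 nm ratio.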

Inconclusive results are not listed. Calls of active or inactive are those of the source. Unless noted, calls come from the whole dose curve; as a rule, active = well fitted curve in the direction sought with a large enough effect; inconclusive = small, poorly fitted or top-dose-only effect, or another doubt; inactive = no such curve, though single readings can be large; an effect the other way counts as inactive or inconclusive. A value given as a limit tells only on which side of the number the result lay.

Chain of Thyrotropin-releasing hormone receptor (Homo sapiens) (P34981 whole entry, looked up): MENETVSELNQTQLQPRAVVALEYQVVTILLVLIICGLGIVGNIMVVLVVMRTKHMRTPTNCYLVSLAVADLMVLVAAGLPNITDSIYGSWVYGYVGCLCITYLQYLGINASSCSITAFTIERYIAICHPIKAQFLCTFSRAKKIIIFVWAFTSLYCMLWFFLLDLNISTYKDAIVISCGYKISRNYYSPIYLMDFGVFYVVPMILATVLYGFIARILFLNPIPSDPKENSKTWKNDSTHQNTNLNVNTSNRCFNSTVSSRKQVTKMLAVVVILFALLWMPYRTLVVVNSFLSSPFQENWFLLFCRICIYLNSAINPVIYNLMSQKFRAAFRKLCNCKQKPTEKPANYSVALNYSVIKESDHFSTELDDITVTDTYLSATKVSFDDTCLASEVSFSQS
Chain of Alpha-galactosidase (Coffea arabica) (Q42656 whole entry, looked up): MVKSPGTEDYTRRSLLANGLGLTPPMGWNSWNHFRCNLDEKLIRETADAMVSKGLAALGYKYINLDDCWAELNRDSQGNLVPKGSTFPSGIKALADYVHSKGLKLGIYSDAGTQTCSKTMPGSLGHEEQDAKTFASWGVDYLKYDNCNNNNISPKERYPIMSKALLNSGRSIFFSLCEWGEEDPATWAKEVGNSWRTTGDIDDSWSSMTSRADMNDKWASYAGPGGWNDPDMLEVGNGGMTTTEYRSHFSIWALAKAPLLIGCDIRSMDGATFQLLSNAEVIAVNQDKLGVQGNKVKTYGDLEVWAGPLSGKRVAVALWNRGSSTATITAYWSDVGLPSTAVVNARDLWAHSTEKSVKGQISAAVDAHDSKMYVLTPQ
Chain of Dual specificity protein kinase CLK4 (Homo sapiens) (Q9HAZ1 whole entry, looked up): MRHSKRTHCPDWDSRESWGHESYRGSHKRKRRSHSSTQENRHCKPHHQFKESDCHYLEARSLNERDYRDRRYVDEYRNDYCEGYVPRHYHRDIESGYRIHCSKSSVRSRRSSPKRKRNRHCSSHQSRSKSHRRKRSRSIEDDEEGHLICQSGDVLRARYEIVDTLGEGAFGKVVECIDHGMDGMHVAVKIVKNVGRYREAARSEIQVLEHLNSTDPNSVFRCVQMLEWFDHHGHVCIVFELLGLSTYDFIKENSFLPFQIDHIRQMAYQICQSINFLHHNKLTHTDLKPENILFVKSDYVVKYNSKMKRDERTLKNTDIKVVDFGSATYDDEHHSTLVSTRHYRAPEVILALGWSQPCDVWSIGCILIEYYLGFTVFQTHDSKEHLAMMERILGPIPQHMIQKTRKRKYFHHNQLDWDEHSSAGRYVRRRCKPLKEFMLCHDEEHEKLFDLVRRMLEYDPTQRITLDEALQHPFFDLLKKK
Chain of Pyruvate kinase (Leishmania mexicana) (Q27686 2-499 E452W): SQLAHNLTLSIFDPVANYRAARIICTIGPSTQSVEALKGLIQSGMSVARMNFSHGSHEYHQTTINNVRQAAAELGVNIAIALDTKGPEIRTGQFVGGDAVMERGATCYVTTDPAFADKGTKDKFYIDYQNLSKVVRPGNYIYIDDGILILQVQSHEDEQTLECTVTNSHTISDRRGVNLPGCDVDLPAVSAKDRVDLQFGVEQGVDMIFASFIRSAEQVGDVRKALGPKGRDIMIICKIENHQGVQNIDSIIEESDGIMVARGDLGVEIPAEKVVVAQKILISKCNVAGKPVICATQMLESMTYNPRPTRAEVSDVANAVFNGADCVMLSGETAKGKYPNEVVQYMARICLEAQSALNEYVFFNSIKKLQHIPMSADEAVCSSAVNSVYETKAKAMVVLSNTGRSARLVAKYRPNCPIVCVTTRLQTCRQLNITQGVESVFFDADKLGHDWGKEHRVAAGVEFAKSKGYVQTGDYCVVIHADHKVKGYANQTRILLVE
Chain of Guanine nucleotide-binding protein G(i) subunit alpha-1 (Homo sapiens) (P63096 whole entry, looked up): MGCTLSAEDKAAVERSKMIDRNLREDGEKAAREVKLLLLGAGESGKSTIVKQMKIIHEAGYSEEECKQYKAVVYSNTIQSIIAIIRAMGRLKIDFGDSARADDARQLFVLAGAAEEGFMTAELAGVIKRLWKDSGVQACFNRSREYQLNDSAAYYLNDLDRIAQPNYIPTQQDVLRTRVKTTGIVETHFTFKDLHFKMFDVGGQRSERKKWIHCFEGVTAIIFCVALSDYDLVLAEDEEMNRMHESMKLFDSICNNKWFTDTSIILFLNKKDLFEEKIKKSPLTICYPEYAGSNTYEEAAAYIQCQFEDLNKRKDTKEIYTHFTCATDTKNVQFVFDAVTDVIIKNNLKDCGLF

Consider `N#C/C(=C\c1ccc(O)c(O)c1)C(N)=S`, for which the result in [1], in assay [3], in assay [5], in assay [6], in assay [7] and in assay [8] was inactive. In addition, the Potency in assay [2] is 5.62 µM (active). Moreover, the Potency entry in assay [4] was “inactive”.
On to `C=CCN1CCc2cccc3c2C1Cc1ccc(O)c(O)c1-3` (centres undefined), for which the Potency result in assay [9] was “inactive”. The Potency in [10] is 2 µM (active). Moreover, the outcome in assay [11], in [13] and in assay [14] was inactive. Further, the activation in assay [12] was -2.75% (inactive).
On to `CN1CCN(c2ncc3ncc(=O)n(C)c3n2)CC1`, for which the result in [15] and in assay [16] was inactive.
Turning to `O=C(O)C1=CCCN(CCOC(c2ccc(C(F)(F)F)cc2)c2ccc(C(F)(F)F)cc2)C1`, the values for the Z-AUC in assay [17], in assay [17] (measured here: PEO1 parental Z-AUC) and in assay [17] (measured here: PEO4 Z-AUC) were -1.16 (inactive), -0.857 and -0.457, respectively.
As to `CCc1c(C(=O)OC)ncc2[nH]c3cc(OC)c(OC)cc3c12`, the call in assay [1], in [3], in assay [5], in assay [6], in assay [7] and in [8] was inactive. In addition, the outcome in [11], in assay [13] and in assay [14] was inactive. Further, in [2], the Potency was 5.62 µM (active). In addition, the Potency entry in assay [4] and in assay [18] was “inactive” each time. Also, the activation in [12] is 0.312% (inactive).
In the case of `CCCN1CCc2cc(O)cc3c2C1Cc1ccc(O)c(O)c1-3` (centres undefined), the Potency entry in assay [9] and in [18] was “inactive” in each case. For the same compound, the Potency in assay [10] was 3.98 µM (active). Also, the result in [11] and in [13] was inactive. Also, in assay [12], the activation is 0.375% (inactive).
As for `Clc1ccccc1-c1cncnc1NCCc1cnc[nH]1`, the result in assay [15] and in [16] was inactive.
Take `C/C=C/c1ccc2c(c1)OCO2`: the Potency in assay [19] is > 92 µM (inactive). The result in assay [20] was inactive.
For `C=CCc1ccc2c(c1)OCO2` the same measures were > 92 µM (inactive) and “inactive”.
